Results filed as inconclusive are left out. The source made the active and inactive calls. Unless noted, calls come from the whole dose curve; as a rule, active = well fitted curve in the direction sought with a large enough effect in the repeat runs; inconclusive = weak or mixed curves; inactive = no such curve, though single readings can be large; an effect the other way counts as inactive or inconclusive.
How the values were obtained:
[1] = target: Thyrotropin receptor (Homo sapiens) (UniProt P16473); experiment: qHTS assay to identify small molecule agonists of the thyroid stimulating hormone receptor (TSHR) signaling pathway (AID 1224843; calls by dose curve; note: nearly all actives have a fitted effect of over 45% in size)
Thyrotropin receptor (Homo sapiens), sequence (P16473 whole entry, looked up): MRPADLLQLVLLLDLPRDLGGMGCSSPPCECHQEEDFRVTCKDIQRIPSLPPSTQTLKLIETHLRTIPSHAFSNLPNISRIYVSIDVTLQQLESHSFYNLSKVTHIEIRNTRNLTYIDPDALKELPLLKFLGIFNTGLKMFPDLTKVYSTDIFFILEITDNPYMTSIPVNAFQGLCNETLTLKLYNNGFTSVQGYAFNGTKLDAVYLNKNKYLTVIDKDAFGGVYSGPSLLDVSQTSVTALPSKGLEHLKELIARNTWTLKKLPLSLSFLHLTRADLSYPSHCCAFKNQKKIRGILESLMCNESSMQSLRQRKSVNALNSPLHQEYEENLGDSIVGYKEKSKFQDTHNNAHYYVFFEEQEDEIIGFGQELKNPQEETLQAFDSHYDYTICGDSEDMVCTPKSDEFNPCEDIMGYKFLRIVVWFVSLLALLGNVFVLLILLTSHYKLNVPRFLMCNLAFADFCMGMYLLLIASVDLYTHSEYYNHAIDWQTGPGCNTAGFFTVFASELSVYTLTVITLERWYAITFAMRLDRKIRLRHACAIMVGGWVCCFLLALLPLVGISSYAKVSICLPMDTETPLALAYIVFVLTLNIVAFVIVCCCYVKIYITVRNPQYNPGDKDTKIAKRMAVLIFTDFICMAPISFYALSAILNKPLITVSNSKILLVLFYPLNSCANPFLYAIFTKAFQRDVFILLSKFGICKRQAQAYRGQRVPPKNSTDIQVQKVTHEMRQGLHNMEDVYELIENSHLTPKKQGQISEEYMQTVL
Procedure, shortened: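 TSHR-expressing HEK293 cells (800 per well) were exposed to compounds for 30 min at room temperature. cAMP was then detected by HTRF competition with cAMP-d2 and anti-cAMP cryptate, read after 1 h at room temperature. Fifteen concentrations, triplicate.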

[2] = qHTS assay to identify small molecule agonists of H2AX (AID 1224845; active = well fitted activation curve with a large enough effect in the signal ratio in the repeat runs, not every such curve was filed as active; the % refers to the signal ratio)
Procedure, shortened: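 Wild-type CHO-K1 cells plated overnight, then exposed 3 hr at 37C to compounds at 15 concentrations (0.76% DMSO). Lysed, then HTRF anti-pH2AX(S139)-cryptate/anti-H2AX-d2 detection after 24 hr at room temperature; emissions 665 and 620 nm.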

[3] = qHTS assay to identify small molecule agonists of the hypoxia (HIF-1) signaling pathway (AID 1224846; active = well fitted activation curve with a large enough effect in the signal ratio in the repeat runs, not every such curve was filed as active; the % refers to the signal ratio)
Procedure, shortened: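 Steps: seed ME-180 HRE-bla cells (2,000/well, 0.5% dialyzed FBS); incubate 5 hrs at 37C; pin-transfer compounds or DMSO; incubate 17 hrs; add LiveBLAzer B/G substrate CCF4-AM; measure reporter activation by FRET.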

[4] = qHTS assay to identify small molecule antagonists of the estrogen related receptor (ERR) signaling pathway from Tox21 library (AID 1224848); note: nearly all actives have a fitted effect of over 50% in size; note: potency is the fitted concentration of half-maximal effect
Procedure, shortened: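 Cells: ERR line, 2,000/well; 6 h preincubation 37 C/5% CO2. Cpd in DMSO via pin tool; 18 h, 37 C. ONE-Glo, 30 min RT, luminescence.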

[5] = qHTS assay to identify small molecule agonists of the estrogen related receptor (ERR) signaling pathway from Tox21 library (AID 1224849; calls by dose curve; note: nearly all actives have a fitted effect of over 15% in size); settings: ERR reporter cell line, ONE-Glo luciferase, 18 h; at 92.4 µM (top of the series) unless noted
Procedure, shortened: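 Agonist signal is luciferase luminescence from an ERR reporter cell line treated 18 h at 37 C with DMSO-dissolved compounds, read 30 min after ONE-Glo addition at room temperature.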

[6] = qHTS RealTime-Glo MT Cell Viability Assay in HepG2 cells - 24 hour (AID 1224867); note: nearly all actives have a fitted effect of over 50% in size
Procedure, shortened: (§1)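 Tox21 10K library screened in qHTS format on HepG2 cells carrying RealTime-Glo reagents. Compounds were added after a 5 h preincubation, and the luminescent signal from continuous culture was measured repeatedly during 40 h treatment.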

[7] = A CellTox Green Cytotoxicity Assay to monitor cytotoxicity in HEK293 cells - 0 hour (AID 1224869); note: nearly all actives have a fitted effect of over 50% in size
Procedure, shortened: (§2)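 Cytotoxicity was tracked continuously in HEK293 cells by a DNA-binding dye excluded from viable cells. Compounds were transferred in DMSO 5 h after seeding; fluorescence was recorded at intervals up to 40 h.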

[8] = qHTS RealTime-Glo MT Cell Viability Assay in HepG2 cells - 40 hour (AID 1224870); note: nearly all actives have a fitted effect of over 50% in size
Procedure, shortened: (§3)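 HepG2 cells mixed with RealTime-Glo MT reagents (NanoLuc plus cell-permeant prosubstrate) were seeded at 600 cells/well, incubated 5 h at 37 C/5% CO2, then pinned with compounds in DMSO; nonlytic luminescence tracked viability during 40 h treatment.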

[9] = qHTS RealTime-Glo MT Cell Viability Assay in HEK293 cells - 16 hour (AID 1224872)
Procedure, shortened: (§4)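 Luminescence generated by NanoLuc from substrate produced by living HEK293 cells served as the viability signal. Each value reflects the reading at its stated time point during continuous 40 h compound exposure at 37 C.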

[10] = qHTS RealTime-Glo MT Cell Viability Assay in HepG2 cells - 8 hour (AID 1224873); note: nearly all actives have a fitted effect of over 55% in size
Procedure, shortened: as §3

[11] = A CellTox Green Cytotoxicity Assay to monitor cytotoxicity in HepG2 cells - 16 hour (AID 1224876); note: nearly all actives have a fitted effect of over 45% in size; note: potency is the fitted concentration of half-maximal effect
Procedure, shortened: (§5)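 Real-time, homogeneous cytotoxicity readout: dead-cell DNA staining by CellTox Green in HepG2 monolayers, fluorescence measured at timed intervals up to 40 h of continuous compound exposure.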

[12] = qHTS RealTime-Glo MT Cell Viability Assay in HepG2 cells - 32 hour (AID 1224877); note: nearly all actives have a fitted effect of over 55% in size
Procedure, shortened: as §1

[13] = A CellTox Green Cytotoxicity Assay to monitor cytotoxicity in HepG2 cells - 24 hour (AID 1224878); note: nearly all actives have a fitted effect of over 45% in size; note: potency is the fitted concentration of half-maximal effect
Procedure, shortened: as §5

[14] = A CellTox Green Cytotoxicity Assay to monitor cytotoxicity in HepG2 cells - 40 hour (AID 1224879); note: nearly all actives have a fitted effect of over 40% in size; note: potency is the fitted concentration of half-maximal effect
Procedure, shortened: as §5

[15] = qHTS RealTime-Glo MT Cell Viability Assay in HEK293 cells - 32 hour (AID 1224868); note: nearly all actives have a fitted effect of over 50% in size; note: potency is the fitted concentration of half-maximal effect
Procedure, shortened: as §4

[16] = A CellTox Green Cytotoxicity Assay to monitor cytotoxicity in HEK293 cells - 40 hour (AID 1224871); note: nearly all actives have a fitted effect of over 45% in size
Procedure, shortened: as §2

[17] = qHTS RealTime-Glo MT Cell Viability Assay in HEK293 cells - 40 hour (AID 1224874); settings: RealTime-Glo luminescence; max response: stronger effect = lower value; note: nearly all actives have a fitted effect of over 50% in size; note: potency is the fitted concentration of half-maximal effect
Procedure, shortened: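 Nonlytic bioluminescent viability monitoring. HEK293 at 600 cells/well with reagent; 5 h settle; compound transfer by pintool; plates held at 37 C and read at set time points.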

[18] = A CellTox Green Cytotoxicity Assay to monitor cytotoxicity in HEK293 cells - 24 hour (AID 1224875); note: nearly all actives have a fitted effect of over 45% in size
Procedure, shortened: as §2

[19] = qHTS assay to identify small molecule agonists of H2AX - cell viability counter screen (AID 1224847; calls by dose curve; note: nearly all actives have a fitted effect of over 30% in size; note: potency is the fitted concentration of half-maximal effect)
Procedure, shortened: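 Read-out: CellTiter-Glo luminescence, 30 min RT. Cells: wild-type CHO-K1, 1000/well, 10% FBS, plated overnight at 37C. Treatment: 15 concentrations, 3 hr, 37C, 0.76% DMSO.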
% is set by controls: 0 for no effect and ±100 for the full control effect.

O=C=Nc1cccc(C(F)(F)F)c1
inactive: Potency [1] | Potency [2] | outcome [3] | activity change, positive = activation [5] -56.5% | Potency [6] | Potency [7] | Potency [8] | Potency [9] | Potency [10] | Potency [11] | Potency [12] | Potency [13] | Potency [14]
active: Potency [4] 60.7 µM

CCCCCCCCC(CCCCCC)C(=O)O (stereo not drawn)
active: Potency [13] 61.6 µM | Potency [14] 61.6 µM
inactive: Potency [1] | Potency [2] | activity change, positive = activation [5] -27.5% | Potency [6] | Potency [15] | Potency [8] | Potency [16] | Potency [9] | Potency [10] | max response [17] -3.96% | Potency [18] | Potency [11] | Potency [12]

CO[C@]1(NC(=O)CSC(F)F)C(=O)N2C(C(=O)O)=C(CSc3nnnn3CCO)CO[C@H]21
inactive: Potency [1] | Potency [2] | outcome [3] | Potency [19] | Potency [6] | Potency [15] | Potency [8] | Potency [9] | Potency [10] | max response [17] 21.2% | Potency [18] | Potency [11] | Potency [12] | Potency [13] | Potency [14]

Nc1cccc2c1CN(C1CCC(=O)NC1=O)C2=O (stereo not drawn)
inactive: Potency [1] | Potency [2] | outcome [3] | Potency [19] | Potency [6] | Potency [15] | Potency [7] | Potency [8] | Potency [16] | Potency [9] | Potency [10] | max response [17] 2.81% | Potency [18] | Potency [11] | Potency [12] | Potency [13] | Potency [14]

CC1(C)[C@@H](OC(=O)CCC(=O)O)CC[C@]2(C)[C@H]3C(=O)C=C4[C@@H]5C[C@@](C)(C(=O)O)CC[C@]5(C)CC[C@@]4(C)[C@]3(C)CC[C@@H]12
inactive: Potency [1] | Potency [2] | Potency [4] | activity change, positive = activation [5] 1.84% [at 42.5 µM] | Potency [6] | Potency [15] | Potency [7] | Potency [8] | Potency [16] | Potency [9] | Potency [10] | Potency [18] | Potency [11] | Potency [12] | Potency [13] | Potency [14]

COc1cc(C(=O)NCCCCCC(=O)O)cc(OC)c1OC
inactive: Potency [1] | Potency [2] | Potency [19] | Potency [4] | activity change, positive = activation [5] 1.72% [at 42.5 µM] | Potency [6] | Potency [15] | Potency [7] | Potency [8] | Potency [16] | Potency [9] | Potency [10] | max response [17] 1.12% | Potency [18] | Potency [11] | Potency [12] | Potency [13] | Potency [14]

COc1ccc(OC(=O)N(CC(=O)O)Cc2ccc(OCCc3nc(-c4ccccc4)oc3C)cc2)cc1
active: Potency [19] 27.7 µM
inactive: Potency [1] | Potency [2] | outcome [3] | activity change, positive = activation [5] -6.74% [at 42.5 µM] | Potency [15] | Potency [7] | Potency [8] | Potency [16] | Potency [9] | Potency [10] | max response [17] -9.99% | Potency [18] | Potency [12] | Potency [13] | Potency [14]

CCCCCCC(C)(C)C(=O)O
inactive: Potency [1] | Potency [2] | Potency [19] | activity change, positive = activation [5] -23% | Potency [6] | Potency [15] | Potency [7] | Potency [8] | Potency [16] | Potency [9] | Potency [10] | max response [17] 4.14% | Potency [18] | Potency [11] | Potency [13] | Potency [14]

C/C=C(/C(=C/C)c1ccc(O)cc1)c1ccc(O)cc1
active: Potency [11] 15.1 µM | Potency [13] 16.9 µM | Potency [14] 19 µM
inactive: Potency [1] | Potency [2] | Potency [6] | Potency [7] | Potency [8] | Potency [9] | Potency [10] | Potency [18] | Potency [12]

C=C1C[C@@]23CC[C@H]4[C@@](C)(CCC[C@@]4(C)C(=O)O[C@@H]4O[C@H](CO)[C@@H](O)[C@H](O)[C@H]4O)[C@@H]2CC[C@]1(O[C@@H]1O[C@H](CO)[C@@H](O)[C@H](O[C@@H]2O[C@H](CO)[C@@H](O)[C@H](O)[C@H]2O)[C@H]1O[C@@H]1O[C@H](CO)[C@@H](O)[C@H](O)[C@H]1O)C3
inactive: Potency [1] | outcome [3] | Potency [19] | Potency [4] | activity change, positive = activation [5] 1.6% | Potency [6] | Potency [15] | Potency [7] | Potency [8] | Potency [16] | Potency [9] | Potency [10] | max response [17] 3.82% | Potency [18] | Potency [12] | Potency [13] | Potency [14]

CCCCC(CC)CN (stereo not drawn)
inactive: Potency [1] | outcome [3] | Potency [19] | Potency [4] | activity change, positive = activation [5] 2.45% | Potency [15] | Potency [7] | Potency [8] | Potency [9] | Potency [10] | max response [17] 4.35% | Potency [18] | Potency [12] | Potency [13] | Potency [14]

CC1CC(C)C(=O)C1=O (stereo not drawn)
active: Potency [15] 13.8 µM | Potency [17] 13.8 µM
inactive: Potency [1] | Potency [2] | outcome [3] | Potency [19] | Potency [6] | Potency [7] | Potency [8] | Potency [16] | Potency [10] | Potency [18] | Potency [11] | Potency [12] | Potency [13] | Potency [14]

CCC(=O)OC
inactive: Potency [1] | Potency [2] | outcome [3] | Potency [19] | Potency [6] | Potency [15] | Potency [7] | Potency [8] | Potency [16] | Potency [9] | Potency [10] | Potency [18] | Potency [12] | Potency [13] | Potency [14]

Cc1ccc(CO)cc1
inactive: Potency [1] | Potency [2] | Potency [19] | Potency [6] | Potency [15] | Potency [7] | Potency [8] | Potency [16] | Potency [9] | Potency [10] | max response [17] 18.5% | Potency [18] | Potency [11] | Potency [12] | Potency [13] | Potency [14]

From PubChem BioAssay (Tox21)
